A number with no mark means an inactive call.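 How the source made its calls: active means inhibition at or above 50% relative to wild type and mutant plate controls; inactive means inhibition below 50%.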

The experiment is described as follows: inhibitors of Chlamydomonas gravitaxis, primary screen, whole organism, Chlamydomonas reinhardtii, WT vs cilia-less mutant, absorbance, 96-well (AID 463189).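 Further: 0% = wild type cc124 cells in DMSO and 100% = ciliumless bld1 mutant cells.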 To be noted: OD600 absorbance, 2 days, at 10 µM, stronger effect = higher value.
The inhibition is the drop in the measured response relative to a control, in per cent. Take `C=CCN1CC[C@]23CCCCC2[C@H]1Cc1ccc(O)cc13` (some centres undefined): the inhibition was 7.64%. With `NCC(CP(=O)(O)O)c1ccc(Cl)cc1` (centres undefined) the figure was -3.38%. In the case of `COc1ccc2c(c1)[C@@]13CCCC[C@H]1[C@@H](C2)NCC3`, the inhibition was 4.9%. In the case of `Cc1ncc(CNC(=O)N(CCCl)N=O)c(N)n1` it was 3.94%; in that of `CC1(C(=O)O)C2CCC(O2)C1(C)C(=O)O` (centres undefined), -0.9%; in that of `C[C@H]1C2Cc3ccc(O)cc3C1(C)CCN2CC1CC1` (some centres undefined), 8.28%.

Take `NC(Cc1ccc(N(CCCl)CCCl)cc1)C(=O)O` (centres undefined): the inhibition was 3.86%. With `CC(Cc1ccc(O)cc1)NCC(O)c1cc(O)cc(O)c1` (centres undefined) the figure was 1.02%; with `C[N+](C)(C)CC(=O)O`, 3.38%; with `CCCN1CCc2cc(O)cc3c2[C@H]1Cc1ccc(O)c(O)c1-3`, 0.25%.

Take `N[C@@]1(C(=O)O)CC[C@@H](C(=O)O)C1`: the inhibition was 5%. In the case of `N#CC(C#N)=Cc1ccc([N+](=O)[O-])c(O)c1` it was 2.16%; in that of `CCC1(C2=NCCN2)Cc2ccccc2O1` (centres undefined), -5.93%. With `COc1ccccc1N1CCNCC1` the figure was 6.65%; with `NCCc1c[nH]c2ccc(O)cc12`, -4.38%. With `CCC1(c2ccc(N)cc2)CCC(=O)NC1=O` (centres undefined) the figure was -0.133%; with `NC1CC1c1ccccc1` (centres undefined), 9.58%. As to `C=CCN1CCC23c4c5ccc(O)c4O[C@H]2C(=O)CC[C@@]3(O)C1C5` (some centres undefined), the inhibition was 4.89%. In the case of `Oc1ccc2c3c1O[C@H]1c4oc5ccccc5c4C[C@@]4(O)C(C2)N(CC2CC2)CCC314` (some centres undefined) it was 3.38%.
